Compound activity from PubChem.
A selection: hits, their analogues and other compounds. The true share with any hit is near 1.2%.
RGS4-Gao reg – modulators of RGS4 binding to Galphao, primary screen, biochemical, multiplexed bead flow cytometry; AID 1415, 2008; Guanine nucleotide-binding protein G(o) subunit alpha (Homo sapiens), P09471; hit rate 0.33% among 220,000; binding response (% of control), % at 10 µM; actives lie on both sides; in the data active = binding response below about 49% or above about 150%; inactive = in between;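 also: fluorescent Galphao activated with aluminum fluoride binding bead-coupled RGS4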
Target sequence (P09471 whole entry, looked up): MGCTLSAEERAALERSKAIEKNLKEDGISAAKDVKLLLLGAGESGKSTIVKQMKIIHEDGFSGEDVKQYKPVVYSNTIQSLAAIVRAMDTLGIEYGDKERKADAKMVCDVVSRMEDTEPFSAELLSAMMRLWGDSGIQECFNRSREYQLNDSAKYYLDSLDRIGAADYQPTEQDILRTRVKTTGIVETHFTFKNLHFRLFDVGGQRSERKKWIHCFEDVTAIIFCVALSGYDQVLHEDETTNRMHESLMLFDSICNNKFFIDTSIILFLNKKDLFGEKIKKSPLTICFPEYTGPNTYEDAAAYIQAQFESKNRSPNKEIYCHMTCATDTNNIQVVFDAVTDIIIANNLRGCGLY
GSH fluor – compound fluorescence on glutathione beads, profiling panel, artefact control, biophysical, 488/530 nm, flow cytometry. GSH beads flow cytometry, compound fluorescence 488/530 nm; active compounds read high. fluorescence (KMESF) at 10 µM. hit rate 0.25% among 190,000; in the data active = fluorescence above about 89;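 also: glutathione beads carrying GST-tagged Bcl family fusion proteins plus one bare bead set; values are compound well signal with DMSO vehicle wells as background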
RGS7-Gao – RGS7-Galphao binding modulators, primary screen, biochemical, multiplexed bead flow cytometry. actives lie on both sides. binding response (% of control), % at 10 µM. hit rate 0.35% among 220,000. Guanine nucleotide-binding protein G(o) subunit alpha (Homo sapiens), P09471; in the data active = binding response below about 49% or above about 150%; inconclusive = no clear call, values can overlap the other calls; inactive = in between;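 also: fluorescent Galphao held in activated GDP-AlF4 state binding bead-coupled RGS7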
RGS16-Gao HTS – modulators of RGS16 binding to Galphao, primary screen, biochemical, human proteins, multiplexed bead flow cytometry; Regulator of G-protein signaling 16 (Homo sapiens) + Guanine nucleotide-binding protein …; bead-based flow cytometry RGS16-Galphao binding, fluorescence; actives lie on both sides; binding response (% of control), % at 10 µM; hit rate 0.38% among 220,000; AID 1441, 2008;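 also: Galphao activated by GDP with aluminum fluoride before binding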
RGS8-Gao reg – RGS8-Galphao binding modulators, primary screen, biochemical, multiplexed bead flow cytometry. Guanine nucleotide-binding protein G(o) subunit alpha (Homo sapiens), P09471. actives lie on both sides. response (percent of control binding), % at 10 µM. hit rate 0.34% among 220,000. AID 1423, 2008; in the data active = response below about 60% or above about 140%; inactive = in between;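 also: Galphao activated as the GDP aluminium fluoride complex binding bead-coupled RGS8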
Avidin fluor – green autofluorescence of compounds with avidin beads – biophysical, 488/530 nm, flow cytometry, artefact control, profiling panel; fluorescence (KMESF) at 10 µM; AID 1775, 2009; compound fluorescence 488/530 nm; active compounds read high; hit rate 0.38% among 220,000; in the data active = fluorescence above about 47
RGS4-Gao HTS – modulators of RGS–Galpha-o binding, primary screen, biochemical, multiplexed beads, flow cytometry, RGS4/7/8/16/19. shares compounds with RGS16-Gao HTS. AID 1504, 2009. RGS4–Galpha-o binding response, % at 10 µM. hit rate 99% among 1,600. multiplexed bead flow cytometry;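 also: fluorescently labeled Galpha-o bound to GDP with aluminium fluoride binding biotinylated RGS beads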
Avidin counter – disruption of biotin probe capture by avidin, counter-screen for RGS protein interaction modulators, biochemical, flow cytometry, bead-based; shares compounds with RGS16-Gao HTS; streptavidin beads, fluorescein-biotin binding; inhibition, % at 10 µM; 1,700 tested, under 10 active; AID 1783, 2009;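 active = inhibition above 50%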;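 also: median green fluorescence of gated singlet beads compared with DMSO control wells; 0% = DMSO wells and 100% = complete loss of bead fluorescence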
RGS8-Gao single – RGS8-Galphao binding modulators, confirmation, biochemical, multiplexed bead flow cytometry, single concentration; shares compounds with RGS16-Gao HTS; binding response (% of control), % at 10 µM; AID 1836, 2009; hit rate 3% among 1,700; bead-based flow cytometry RGS8-Galphao binding, fluorescence; actives lie on both sides; in the data active = binding response below about 72% or above about 130%; inactive = in between;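 also: Galphao activated as GDP AlF4 complex before binding bead RGS8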
RGS7-Gao single – RGS7-Galphao binding modulators, confirmation, biochemical, multiplexed bead flow cytometry, single concentration | shares compounds with RGS16-Gao HTS | bead-based flow cytometry RGS7-Galphao binding; actives lie on both sides | response (percent of control binding), % at 10 µM | hit rate 7.8% among 1,700; in the data active = response below about 75% or above about 130%; inactive = in between;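 also: fluorescent Galphao activated with GDP and aluminum fluoride binding bead-coupled RGS7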
RGS16-Gao single – modulators of RGS16-Galphao protein binding, confirmation, biochemical, single concentration, multiplexed bead flow cytometry. hit rate 4% among 1,700. bead-based flow cytometry; actives lie on both sides. shares compounds with RGS16-Gao HTS. response (% of control binding), % at 10 µM; in the data active = response below about 74% or above about 130%; inactive = in between;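 also: Galphao activated as the GDP aluminium fluoride complex binding bead-coupled RGS16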
RGS4-Gao confirm – modulators of RGS4-Galphao protein binding, confirmation, biochemical, single concentration, multiplexed bead flow cytometry; shares compounds with RGS16-Gao HTS; actives lie on both sides; binding response (% of control), % at 10 µM; hit rate 4% among 1,700; AID 1840, 2009; in the data active = binding response below about 74% or above about 130%; inactive = in between
RGS19-Gao conf – regulators of RGS19-Galphao binding, confirmation, biochemical, single point, multiplexed bead flow cytometry | shares compounds with RGS16-Gao HTS | bead-based flow cytometry RGS19-Galphao binding; actives lie on both sides | hit rate 5% among 1,700 | response (percent of control binding), % at 10 µM; in the data active = response below about 50% or above about 160%; inactive = in between;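 also: 100% = no compound control and 0% = blank background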
An asterisk follows results filed as active; i = inactive; ? = inconclusive; · = not tested or not shown. Unless noted, no rule for the calls is given here.

SMILES | RGS4-Gao reg | GSH fluor | RGS7-Gao | RGS16-Gao HTS | RGS8-Gao reg | Avidin fluor | RGS4-Gao HTS | Avidin counter | RGS8-Gao single | RGS7-Gao single | RGS16-Gao single | RGS4-Gao confirm | RGS19-Gao conf
Cc1nn(C(C)C(=O)O)c(=O)c2ccccc12 (stereo unspecified) | 94.2 | 8 | 95.3 | 66.6 | 90.0 | 5 | · | · | · | · | · | · | ·
COc1ccc(C(=O)C[n+]2ccc3c(c2)nc(-c2cc(OC)c(OC)cc2OC)n3C)cc1 | 74.8 | 17 | 67.7 | 17.8* | 61.0 | 5 | 74.8* | 0.7 | 102.2 | 104.8 | 102.1 | 101.1 | 97.5
CCC(C)NC(=O)C(=O)NCC1CCCN1CC (stereo unspecified) | 99.8 | 10 | 102.9 | 114.2 | 103.5 | 12 | · | · | · | · | · | · | ·
CC(C)NC(=O)/C(C#N)=C/c1ccc(N(C)C)o1 | 101.8 | · | ? | 100.8 | 100.7 | 8 | · | · | · | · | · | · | ·
Cn1c(CSCc2ccc(Cl)cc2)n[nH]c1=S | 100.7 | 16 | ? | 96.4 | 96.9 | 9 | · | · | · | · | · | · | ·
CCOc1ccc2nc3c(cc2c1)CN(CCCO)C(=NCCOC)S3 | -8.3* | 18 | -5.5* | -10.3* | 7.0* | -3 | · | i | 97.1 | 92.5 | 99.0 | 97.4 | 91.8
CC(CCC(=O)O)C1CC[C@@]2(C)C3C(=O)CC4C(C)(C)C(O)CC[C@]4(C)C3C(=O)C[C@]12C (stereo partly specified) | 88.8 | · | ? | 99.7 | 56.8* | 5 | 88.8* | -0.9 | 100.0 | 96.7 | 100.3 | 98.7 | 90.2
O=C(CSc1ccc2nnc(-c3ccc(Cl)cc3)n2n1)N1CCc2ccccc21 | 99.3 | 16 | 100.1 | 83.0 | 98.8 | 4 | · | · | · | · | · | · | ·
O=C(O)CCSc1nnc(SCC(=O)NCC(F)(F)F)s1 | 92.9 | 4 | 85.3 | 8.8* | 72.3 | 5 | 92.9* | -1.9 | 103.3 | 105.7 | 101.5 | 103.0 | 100.5
CCN(CC(=O)Nc1cc(C)c(Cl)cc1OC)CC(=O)NC1CCS(=O)(=O)C1 (stereo unspecified) | 101.3 | 7 | 102.1 | 108.3 | 100.6 | 21 | · | · | · | · | · | · | ·
CCOP(=O)(OCC)C(C)(C)NC(=O)c1cc([N+](=O)[O-])cc([N+](=O)[O-])c1 | · | 50 | · | · | · | · | · | -1.0 | 103.8 | 105.4 | 104.5 | 103.0 | 92.4
O=C(Cc1ccccc1)NCc1ccc(-n2cccc2)cc1 | 101.9 | 17 | ? | 99.7 | 101.5 | 10 | · | · | · | · | · | · | ·
